Test [1] is described as follows: qHTS assay for small molecule agonists of the p53 signaling pathway (AID 651631; calls by dose curve; note: nearly all actives have a fitted effect of over 15% in size; note: potency is the fitted concentration of half-maximal effect). In a few lines:
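Quantitative high-throughput format: 4,000 p53RE-bla HCT-116 cells/well, 5 h pre-incubation, 16 h compound exposure at 37 °C, 2 h room-temperature substrate step, fluorescence intensity measured.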
(In general: qHTS replaces the single test concentration by a dilution series.)

A short description of test [2]: qHTS assay for small molecules that induce genotoxicity in human embryonic kidney cells expressing luciferase-tagged ATAD5 (AID 651632). Note: nearly all actives have a fitted effect of over 15% in size. Note: potency is the fitted concentration of half-maximal effect. In a few lines: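 ATAD5-luc HEK293T, 2,000 cells/well; cpd or DMSO pin-transferred; 16 hr, 37C/5% CO2; Amplite 30 min RT; luminescence.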
Test [3] can be described thus: qHTS assay for small molecule agonists of the p53 signaling pathway - cell viability (AID 651633; calls by dose curve; note: nearly all actives have a fitted effect of over 30% in size; note: potency is the fitted concentration of half-maximal effect). The method in brief: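 p53RE-bla cells, seeded at 4,000 per well and rested 5 h at 37 C/5% CO2, received compounds in DMSO for 16 h at 37 C. CellTiter-Glo was then added, and luminescence was read after 30 min at room temperature to gauge cytotoxicity.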
Test [4] is described as follows: qHTS assay for small molecules that induce genotoxicity in human embryonic kidney cells expressing luciferase-tagged ATAD5 - cell viability (AID 651634; calls by dose curve; note: nearly all actives have a fitted effect of over 25% in size; note: potency is the fitted concentration of half-maximal effect). The method in brief: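 Fluorescence from CellTiter-Fluor, reporting protease activity within live cells, served as the viability read-out. HEK293T cells carrying luciferase-tagged ATAD5 had been treated with compound for 15.5 hr at 37C.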

Test [5] is described as follows: qHTS assay for small molecule disruptors of the mitochondrial membrane potential - cell viability (AID 720634; calls by dose curve;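 note: human HepG2 liver cancer cells; series mostly up to about 83 µM; nearly all actives have a fitted effect of over 20% in size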). The method in brief:
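Cells: HepG2, 2,000/well, attached overnight. Compound 1 hr, 37 C/5% CO2. +m-MPI dye, +CellTiter-Glo 30 min RT. Readout: luminescence (ATP).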

Test [6] can be described thus: qHTS assay for small molecule disruptors of the mitochondrial membrane potential (AID 720635). Note: potency is the fitted concentration of half-maximal effect. The method in brief:
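HepG2 cells (2,000/well) attached overnight at 37C, then took compound for 1 hr at 37C, 5% CO2. Mito-MPS dye was added for 30 min; fluorescence was read at 490/535 nm (monomers) and 540/590 nm (aggregates).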

Test [7] is described as follows: qHTS assay to test for compound auto fluorescence at 590 nm (red) in HepG2 cells (AID 720674). In a few lines: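 Intrinsic compound fluorescence in the red window (Ex/Em 540/590 nm) is measured in attached HepG2 cells exposed for 1 hr, DMSO vehicle as baseline, benchmarked to Rose Bengal sodium.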
Test [8] can be described thus: qHTS assay to test for compound auto fluorescence at 535 nm (green) in HepG2 cells (AID 720675).
Test [9] is described as follows: qHTS assay to test for compound auto fluorescence at 460 nm (blue) in HEK293 cells (AID 720678). The method in brief: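 Blue-channel (Ex/Em 405/460 nm) intensity measured in HEK293 cultures after overnight compound exposure at 37C; signal expressed relative to triamterene. Cells plated 2,000 per well in 10% dialyzed FBS medium and allowed 4-5 hr to attach.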
A short description of test [10]: qHTS assay to test for compound auto fluorescence at 590 nm (red) in HEK293 cells (AID 720679). In a few lines: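 Red-channel autofluorescence (Ex/Em 540/590 nm; Rose Bengal sodium reference) was measured after overnight 37C, 5% CO2 exposure of attached HEK293 cells, 2,000 per well in medium with 10% dialyzed FBS.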

A number with no mark means an inactive call. Inconclusive results are not listed. Activity calls are given as the source filed them. Unless noted, calls come from the whole dose curve; as a rule, active = well fitted curve in the direction sought with a large enough effect in the repeat runs; inconclusive = weak or mixed curves; inactive = no such curve, though single readings can be large; an effect the other way counts as inactive or inconclusive.
% is set by controls: 0 for no effect and ±100 for the full control effect.

With `NC(=O)CC[C@@H]1NC(=O)[C@H](Cc2ccccc2)NC(=O)[C@H](Cc2ccc(O)cc2)NC(=O)CCSSC[C@@H](C(=O)N2CCC[C@H]2C(=O)N[C@@H](CCCN=C(N)N)C(=O)NCC(N)=O)NC(=O)[C@H](CC(N)=O)NC1=O`, the Potency result in test [1], in test [2], in test [3], in test [4], in [5] and in [6] was “inactive” each time. The Potency result in [7], in test [8], in test [9] and in [10] was “inactive” throughout.

As for `CO[Si](CCCNc1ccccc1)(OC)OC`, the Potency entry in [1], in test [2], in test [3], in test [4], in test [5] and in [6] was “inactive” in each case. The Potency entry in [7], in test [8], in test [9] and in [10] was “inactive” throughout.

On to `CCCC/C=C/CCCCO`, for which the Potency entry in test [1], in test [2], in test [3], in [4], in test [5] and in test [7] was “inactive” throughout. Also, the Potency entry in [8], in test [9] and in [10] was “inactive” in each case.

As to `ON=C1CCCC1`, the Potency entry in [1], in [2], in [3], in test [4], in [5] and in test [6] was “inactive” in each case. The Potency result in [7], in test [8], in test [9] and in test [10] was “inactive” in each case.

For the molecule `CCOC(=O)/C=C(C)/C=C/C=C(C)/C=C/c1c(C)cc(OC)c(C)c1C`, the Potency in [1] is 21.1 µM (active). Further, the Potency entry in [2], in test [3], in test [4], in test [5], in test [7] and in test [8] was “inactive” each time. The Potency entry in test [9] and in test [10] was “inactive” throughout.

Consider `O=C1c2ccccc2Cc2ccccc21`, for which the Potency result in [1], in test [2], in [3], in test [4], in test [5] and in test [7] was “inactive” each time. In addition, the Potency result in [8], in test [9] and in [10] was “inactive” throughout. In addition, in test [6], the Potency is 12.3 µM (active).

Turning to `CC(=O)OCC(C)OC(C)=O` (stereo not given), the Potency entry in test [1], in test [2], in [3], in test [4], in [5] and in test [7] was “inactive” throughout. In addition, the Potency result in [8], in test [9] and in [10] was “inactive” throughout.

Take `O=C(O)c1c(Cl)cccc1Cl`: the Potency entry in test [1], in test [2], in test [3], in test [4], in [5] and in test [7] was “inactive” each time. Further, the Potency entry in test [8], in test [9] and in [10] was “inactive” each time.

As to `Oc1cccc2cc3cccc(O)c3c(O)c12`, the Potency entry in test [1], in test [2], in test [3], in test [4], in test [5] and in test [7] was “inactive” throughout. Also, the Potency result in test [8], in [9] and in [10] was “inactive” each time.

For the molecule `COc1ccc(-c2ccc3cc(C(=O)O)ccc3c2)cc1C12CC3CC(CC(C3)C1)C2`, the Potency in [1] was 2.37 µM (active); in test [3] it was 3.76 µM (active). Also, the Potency result in test [2], in [4], in test [5], in test [7], in test [8] and in test [9] was “inactive” each time. Besides, the Potency result in test [10] was “inactive”.

As to `C=C(C)C(=O)OCC[N+](C)(C)C`, the Potency entry in test [1], in test [2], in [3], in test [4], in [5] and in test [7] was “inactive” in each case. The Potency result in test [8], in [9] and in test [10] was “inactive” in each case.

Turning to `CCC(C)(C)C1CCCCC1OC(C)=O` (stereo not given), the Potency result in test [1], in [2], in [3], in test [4], in test [5] and in test [7] was “inactive” each time. Further, the Potency result in test [8], in test [9] and in test [10] was “inactive” throughout.

For `CC(C)=CCOc1ccc(/C=C/C(=O)c2ccc(OCC=C(C)C)cc2OCC(=O)O)cc1`, the Potency in [1] was 13.3 µM (active); in test [3] it was 10.6 µM (active); in test [6], 23.7 µM (active). For the same molecule, the Potency entry in test [2], in test [4], in test [5], in test [7], in test [8] and in [9] was “inactive” each time. The Potency result in test [10] was “inactive”.

For the molecule `CS(=O)(=O)CCNCc1ccc(-c2ccc3ncnc(Nc4ccc(OCc5cccc(F)c5)c(Cl)c4)c3c2)o1`, the Potency entry in test [1], in [2], in test [3], in [4], in [5] and in test [6] was “inactive” each time. The Potency entry in [7], in test [8], in [9] and in test [10] was “inactive” in each case.

As for `c1ccc(CSCc2ccccc2)cc1`, the Potency result in test [1], in [2], in test [3], in test [4], in test [5] and in test [7] was “inactive” throughout. Moreover, the Potency entry in test [8], in [9] and in test [10] was “inactive” throughout. The Potency in test [6] was 43.1 µM (active).

As for `CC(=O)SC[C@@H](Cc1ccccc1)C(=O)NCC(=O)OCc1ccccc1`, the Potency result in test [1], in [2], in [3], in test [4] and in [5] was “inactive” each time. The fluorescence, relative to Rose Bengal in [7] was 0.374% [at 18.6 µM]. Moreover, the fluorescence, % of fluorescein control in test [8] is 0.0221% [at 18.6 µM]. Also, the fluorescence, % of triamterene in test [9] is -0.317% [at 18.6 µM]. The fluorescence, % of fluorescent control in test [10] was -1.15% [at 18.6 µM].

`CC(=O)S[C@@H]1CC2=CC(=O)CC[C@]2(C)[C@H]2CC[C@@]3(C)[C@@H](CC[C@@]34CCC(=O)O4)[C@H]12`: the Potency in test [1] is 17.2 µM (active). Also, the Potency result in [2], in test [3], in test [4], in test [5], in [7] and in test [8] was “inactive” throughout. Further, the Potency result in [9] and in [10] was “inactive” each time.

Regarding `[O-][n+]1ccccc1SSc1cccc[n+]1[O-]`, the Potency in [1] was 2.66 µM (active); in test [2], 2.66 µM (active); in test [4], 7.5 µM (active); in [6] it was 0.668 µM (active). The Potency entry in test [3], in test [5], in [7], in test [8], in test [9] and in test [10] was “inactive” throughout.

Take `C[C@@H]1C[C@H]2[C@@H]3CCC4=CC(=O)C=C[C@]4(C)[C@@]3(Cl)[C@@H](O)C[C@]2(C)[C@@]1(OC(=O)c1ccco1)C(=O)CCl`: the Potency result in test [1], in [2], in test [3], in [4] and in [5] was “inactive” each time. For the same molecule, the Potency in test [6] was 11.4 µM (active). Besides, in test [7], the fluorescence, relative to Rose Bengal is -0.134% [at 18.6 µM]. Moreover, in [8], the fluorescence, % of fluorescein control was 0.0009% [at 18.6 µM]. The fluorescence, % of triamterene in test [9] was 0.0948% [at 18.6 µM]. Besides, the fluorescence, % of fluorescent control in test [10] was 0.225% [at 18.6 µM].

The values are drawn from PubChem BioAssay (Tox21).
